Laboratory results from PubChem BioAssay AID540276 (National Center for Advancing Translational Sciences (NCATS), 2011).
Several values for one entry are separate records, joined by “and”; a condition that tells them apart may be missing. Equal entries are not always repeated. The whole screen tested about 300,000 compounds, of which about 5,400 (1.8%) were called active. Roughly 28% stayed inconclusive and do not appear here. This is one part of a sample in which actives are shown more often than they occur. The call rests on the fitted dose curve; tested in HEK293 cells. A structure can be active in one record and inactive in another.

assay: qHTS for inhibitors of binding or entry into cells for Marburg Virus; conditions: Marburg virus pseudotyped entry inhibition, cell reporter; series mostly up to 37.8 µM; activity change, negative = inhibition: at the top concentration
On the % scale 0 is the no-effect control and ±100 the full control effect; potency means the concentration at half of the fitted maximal effect.

Row | SMILES | activity change, negative = inhibition | Potency
1 | CCOc1ccc(CCNC(=O)Cn2nc(CC)n3c(cc4sc(CC)cc43)c2=O)cc1OCC | 15.5% [at 46.1 µM] (inactive) | 
2 | CCOc1ccc(C(=O)NCC(=O)N2CCCCCCC2)cc1OCC | -7.67% (inactive) | 
3 | Cc1cc(NC[C@@H]2CCCO2)n2c(nc3ccccc32)c1C#N | 1.22% [at 46.1 µM] (inactive) | 
4 | N#CC1=C(SCc2ccccc2)NC(=O)C(C#N)C12CCCC2 (configuration not stated) | -21.9% (inactive) | 
5 | COc1ccc(S(=O)(=O)N2CCC(C(=O)NCc3ccco3)CC2)cc1C | 3.65% [at 46.1 µM] (inactive) | 
6 | CCOc1ccc(CN2CCCN(C)CC2)cc1 | -2.41% (inactive) | 
7 | CCc1cc(C(=O)c2ccc(OC)cc2)c(NC(=O)CN2CCN(C)CC2)s1 |  | 3.55 µM (active)
8 | CC(C)Cn1c(SCC(=O)Nc2ccc(Cl)cc2F)nc(O)cc1=O | 21% (inactive) | 
9 | COC(=O)c1ccc(COc2ccc(/C=N/NC(=O)C(=O)Nc3ccc(OC)cc3)cc2OC)o1 | -1.32% [at 46.1 µM] (inactive) | 
10 | Cc1ccc(-c2cc(N)on2)cc1 | 6.12% (inactive) | 
11 | CCOC(=O)c1sc2nc(CSc3ccccc3)[nH]c(=O)c2c1C |  | 8.91 µM (active)
12 | O=C(Nc1ccccc1)C1CCN(C(=O)c2ccc(Br)cc2)CC1 | -6.33% (inactive) | 
13 | O=C(OCC(=O)N1CCCCCC1)c1ccc(Br)c(S(=O)(=O)N2CCOCC2)c1 | -2.16% (inactive) | 
14 | COc1ccc(S(=O)(=O)N2CCN(CC(=O)N3CCOCC3)CC2)cc1OC | -5.82% (inactive) | 
15 | COc1ccccc1C(=O)NCCC(=O)NCC(c1ccco1)N1CCCCC1 (configuration not stated) | 0.853% (inactive) | 
16 | Cn1c(N)c(C(=O)COC(=O)/C=C/c2cccc(C(F)(F)F)c2)c(=O)n(C)c1=O | 17.7% (inactive) | 
17 | CCNC(=O)CCc1nc(-c2ccc(C(C)(C)C)cc2)no1 |  | 8.91 µM (active)
18 | CCOc1cc(NC(=O)c2ccccn2)c(OCC)cc1NC(=O)c1ccc(OC)cc1 | -24.5% [at 46.1 µM] (inactive) | 
19 | CCN(CC(=O)Nc1ccc(OC)cc1)C(=O)c1ccc(Cl)c(S(=O)(=O)N2CCCC2)c1 | 1.55% (inactive) | 
20 | CCOC(=O)c1cc(S(=O)(=O)NCCc2ccc(OC)c(OC)c2)cn1C | -2.37% [at 46.1 µM] (inactive) | 
21 | O=C(Nc1nnc(-c2ccccc2)o1)c1cccc(S(=O)(=O)N2CCOCC2)c1 |  | 12.6 µM (active)
22 | O=C(NN=Cc1ccccc1O)NN=Cc1ccccc1O |  | 3.98 µM (active)
23 | Cc1cc(C)c(S(=O)(=O)N2CCCC2CNC(=O)c2ccc3c(c2)OCO3)c(C)c1 (configuration not stated) | 17.5% (inactive) | 
24 | Cc1ccc2[nH]c(=O)c(CC=C(Cl)Cl)c(C)c2c1 | 7.58% [at 46.1 µM] (inactive) | 
25 | CCN1CCN(C(=O)c2ccc(CN(c3ccc(C)c(C)c3)S(C)(=O)=O)cc2)CC1 | -17.9% [at 46.1 µM] (inactive) | 
26 | COc1ccccc1NC(=O)N1CCCC1C(=O)NCc1cccs1 (configuration not stated) | 2.43% [at 46.1 µM] (inactive) | 

Row | SMILES | activity change, negative = inhibition | Potency
27 | C=CCN1CCN(C(=O)CCCc2ccccc2)CC1 |  | 2.51 µM (active)
28 | CCC(C)(NC(=O)c1ccccn1)C(=O)NC1CCCCC1 (configuration not stated) | -6.35% (inactive) | 
29 | CN(C)c1ccc(CSc2ccccc2)cc1 | 5.47% (inactive) | 
30 | O=C1c2cccc3cccc(c23)C(=O)N1CCCCCc1n[nH]c(=S)o1 | -2.52% [at 46.1 µM] (inactive) | 
31 | COc1ccc(N(CC(=O)N2CCOCC2)S(=O)(=O)c2ccccc2)cc1Cl | 16.6% (inactive) | 
32 | Cn1c(SCC(=O)Nc2cccc(NC(=O)c3cccs3)c2)nnc1-c1ccncc1 |  | 12.6 µM (active)
33 | CCOC(=O)C1=C(CN2CCc3ccccc32)NC(=O)NC1c1ccc(Cl)cc1 (configuration not stated) |  | 16.4 µM (active)
34 | Cc1ccc2nc(Nc3ccccc3O)nc(-c3ccccc3)c2c1 | 7.83% (inactive) | 
35 | O=C(O)C[C@H](C(=O)OC[C@H]1CCCO1)N1CCOCC1 | 20% (inactive) | 
36 | COc1cccc(-c2nnc(NC(=O)c3ccc(S(=O)(=O)N(CC(C)C)CC(C)C)cc3)o2)c1 |  | 1.26 µM (active)
37 | COc1ccccc1CNC(=O)c1ccc(N(C)S(=O)(=O)c2ccc(C)cc2)cc1 |  | inactive
38 | NNC(=O)c1ccc(Cl)cc1Cl | 5.31% (inactive) | 
39 | COC1=NC2=NCCN2C(OC)=N1 | -7.96% [at 46.1 µM] (inactive) | 
40 | COc1cccc(N(CC(=O)NC2CCCCCC2)S(=O)(=O)c2ccccc2)c1 | 15.1% (inactive) | 
41 | COc1ccc(NS(=O)(=O)c2ccc(Oc3c(C#N)cccc3C#N)cc2)cc1 |  | 2.82 µM (active)
42 | CC(C)c1ccc(S(=O)(=O)N2CCN(C(=O)CN3C(=O)NC(C)(c4ccccc4)C3=O)CC2)cc1 (configuration not stated) | 0.605% (inactive) | 
43 | Cc1cc(-c2nnc(SCC(=O)Nc3ccc(F)cc3)n2N)n[nH]1 | 16.2% [at 46.1 µM] (inactive) | 
44 | O=C(CN1CCN(c2ccccc2)CC1)Nc1ccc(F)cc1 | 29.4% (inactive) | 
45 | S=c1[nH]nc(-c2cccnc2)n1/N=C/C(Cl)=C\c1ccccc1 | -0.821% (inactive) | 
46 | COc1cccc(CNC(=O)CCC2CCCN(C(=O)c3ccc(F)c(Cl)c3)C2)c1 (configuration not stated) | 2.45% (inactive) | 
47 | COc1cc(-c2noc(C3CCCN(S(=O)(=O)c4cccc(Cl)c4)C3)n2)cc(OC)c1OC (configuration not stated) |  | inactive and 9.2 µM (active)
48 | Cc1cccc(-n2nc3c(c2NC(=O)c2cc4ccccc4o2)CS(=O)(=O)C3)c1 | 0.783% (inactive) | 
49 | COc1cccc2sc(N(CCCN(C)C)C(=O)C(c3ccccc3)c3ccccc3)nc12 |  | 10 µM (active)
50 | CC(=O)Oc1cccc(C(=O)Nc2ccccc2NC(=O)c2cccc(OC(C)=O)c2)c1 | 0.627% (inactive) | 
51 | O=C1c2ccccc2C(=O)N1CCCCCCN1C(=O)c2ccccc2C1=O | 11.3% [at 46.1 µM] (inactive) | 
52 | COc1ccccc1N(CC(=O)Nc1ccccc1C(=O)N1CCCC1)S(C)(=O)=O | -13.4% [at 46.1 µM] (inactive) | 
